For 11 compounds, max response and outcome results are on record in PubChem BioAssay (NCATS).

Experiment [1] is described as follows: qHTS Assay for Identifying Gametocytocidal Compounds (AID 743244).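 Also: actives lower the fluorescent signal which means gametocytes are killed.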 As to conditions: P. falciparum 3D7 stage III-V gametocytes, alamarBlue, 72 h; max response: stronger effect = lower value. The gist of the method:
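Fluorescence at Ex 525/Em 598 nm, recorded 24 h after alamarBlue addition, reports residual metabolic activity of 3D7 gametocytes (stages III–V) following 72 h compound exposure at 37 °C, 5% CO2.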

Experiment [2] is described as follows: qHTS assay for cell viability of HEK293 cells (AID 743288). Also: nearly all actives have a fitted effect of over 50% in size. As to conditions: ATP luminescence (CellTiter-Glo), 18 h; max response: stronger effect = lower value. The gist of the method: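 Readout is luciferase-coupled ATP content (CellTiter-Glo luminescence, 30 min room temperature) as a measure of metabolically competent cells. Parental HEK293 cells were plated 5 h or more before compound addition, then treated 18 h at 37 C.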

Experiment [3] is described as follows: qHTS assay for cell viability of the p53RE-bla HCT-116 cell line (AID 743292). Also: nearly all actives have a fitted effect of over 55% in size. The gist of the method:
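Intracellular ATP of p53RE-bla HCT-116 cells measured by luciferase luminescence following 16 h compound incubation at 37 C; DMSO-only wells served as vehicle controls.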

Inconclusive results are not listed. Unmarked numbers belong to inactive results. Calls of active or inactive are those of the source. Calls follow the shape of the dose curve; as a rule, active = well fitted curve in the direction sought with a large enough effect; inconclusive = small, poorly fitted or top-dose-only effect, or another doubt; inactive = no such curve, though single readings can be large; an effect the other way counts as inactive or inconclusive. Where a SMILES comes first, the peptide text is derived from it. Bridges are numbered along the chain shown (N, C = ends). [ ]: non-standard residue; d: D form. The star is where a group is joined. X2 = CC[C@H](C)CCCCC(=O)*; Dab = NCC[C@H](N)C(=O)O
% is scaled to controls: 0 for no effect and ±100 for the full control effect.

Take `Cc1ncc(C[n+]2csc(CCOP(=O)(O)O)c2C)c(N)n1`: the max response in experiment [1] is -3.97%.
The same measure, in the same setting: next, `CN(C)C=Nc1c(I)cc(I)c(CCC(=O)O)c1I`: 14.5%.
`CC(C)(C)CC(C)(C)c1ccc(OCCO)cc1`: the figures for the max response in experiment [1] and in experiment [2] were 12.7% and -25.1%, respectively. Besides, in experiment [3], the outcome was inactive.
As for `CN[C@@H]1[C@H](O[C@H]2[C@H](O[C@H]3[C@H](O)[C@@H](O)[C@H](N=C(N)N)[C@@H](O)[C@@H]3N=C(N)N)O[C@@H](C)[C@]2(O)CO)O[C@@H](CO)[C@H](O)[C@H]1O`, the max response in experiment [1] is 8.75%.
For `CC[C@H](C)CCCCC(=O)N[C@@H](CCN)C(=O)N[C@H](C(=O)N[C@@H](CCN)C(=O)N[C@H]1CCNC(=O)[C@@H]([C@H](C)O)NC(=O)[C@H](CCN)NC(=O)[C@H](CCN)NC(=O)[C@H](CC(C)C)NC(=O)[C@@H](CC(C)C)NC(=O)[C@H](CCN)NC1=O)[C@@H](C)O` (X2-[Dab]T[Dab][Dab][Dab][dL]L[Dab][Dab][dT]; lactam 4-C), the max response in experiment [1] is -2.93%.
`OCc1ccccc1`: the max response in experiment [1] was 0.478%; in experiment [2], 7.92%. Moreover, the result in experiment [3] was inactive.
Turning to `CC(C)CCCCCCc1ccc(O)cc1`, the max response in experiment [1] was 9.95%; in experiment [2], -15.7%. The compound was classed as inactive in experiment [3].
With `Cc1ncc[nH]1`, the values for the max response in experiment [1] and in experiment [2] were 20% and -10.6%, respectively. Moreover, in experiment [3], the result was inactive.
As to `Cc1ccc(S(=O)(=O)NCl)cc1`, the max response is 4.72% in experiment [1] and -7.16% in experiment [2]. Besides, in experiment [3], the call was inactive.
With `NCCN`, the max response in experiment [1] was 20.9%; in experiment [2], -4.96%. Besides, the compound was called inactive in experiment [3].
Take `[O]=[Bi][O]C(=O)[O][Bi]=[O]`: the max response in experiment [1] was -0.353%.
